Reference: PubChem BioAssay AID624351 (Southern Research Specialized Biocontainment Screening …, 2012)
Among all 2,400 compounds or so, about 1,400 (58%) were called active.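 The calls were made as follows: active = inhibition of 30% or more at any tested dose; inconclusive = primary hits over the limit that were never retested; inactive = the rest.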 The set was probably picked from earlier hits. Some of the results follow.

Assay: coupled detection enzyme interference, dose response, artefact control for MgcRacGAP inhibitor project, biochemical, coupled enzyme counter-screen (AID 624351);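 also: signal is the ADP detection kit reading of free GDP without any GAP enzyme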
Settings: ADP Hunter coupled enzyme counter-screen, fluorescence, no MgcRacGAP; series mostly up to 80 µM

Compound	IC50
O=C(c1ccccc1F)N1CCN(Cc2ccccc2F)CC1	inactive
COc1cc(/C=N/NC(=O)CCNC(=O)c2ccccc2Cl)ccc1O	32.2 µM (active)
CCOc1cc(/C=N\NC(=O)c2c(C)nc3ccccn23)ccc1O	83.5 µM (active)
Cn1c(-c2ccccc2)cnc1NCc1ccc(-c2ccccc2)cc1	inactive
Cc1ccc(C(C)C)c(OCCCCN2CCNCC2)c1	inactive
COc1cc(/C=N/Nc2ccc(C(F)(F)F)cn2)ccc1O	52.5 µM (active)
COc1cc(/C=N/Nc2nc(N3CCCC3)nc(N3CCCC3)n2)ccc1O	79.1 µM (active)
Cc1ccc(CN2CCN(Cc3ccco3)CC2)cc1	inactive
Oc1ccc(-c2csc(Nc3ncccn3)n2)cc1	21.3 µM (active)
CCc1cc(/C(Cc2ccccn2)=N\O)c(O)cc1O	32.1 µM (active)
CN(C)c1ccc(NC(=O)CCN2C(=O)c3cccc([N+](=O)[O-])c3C2=O)cc1	72.7 µM (active)
COc1cc(/C=N\NC(=O)CC(=O)NCCc2ccccc2)ccc1O	29.2 µM (active)
Cc1cccc(NC(=O)CCC(=O)N/N=C/c2ccc(O)cc2O)c1	72.4 µM (active)
O=C(CNCc1ccco1)Nc1ccc(Oc2ccccc2)cc1	inactive
CCOC(=O)c1oc2cc(O)cc(C)c2c1C	54.1 µM (active)
Cc1nc2ccc(C(=O)Nc3ccc(N(C)C)cc3)cc2s1	58.9 µM (active)
CCc1nc(Nc2ccc(N3CCN(C(C)=O)CC3)cc2)c2oc3ccccc3c2n1	40.2 µM (active)
Cc1cc(OCc2nc3ccccc3s2)ccc1N	63.7 µM (active)
C/C(=C\C(=O)c1ccccc1)Nc1ccc(O)cc1	19.2 µM (active)
CC1OC(CC(=O)O)CC2=C1C(=O)c1c(O)cccc1C2=O (configuration not stated)	inactive
CCCCNc1nc(=S)[nH]c2cc(OC)c(OC)cc12	68.9 µM (active)
CC(=O)Nc1ccc(S(=O)(=O)Nc2nc3ccccc3nc2Nc2ccc(C(=O)O)c(O)c2)cc1	inactive

Compound	IC50
O=C1/C(=C\c2ccccc2)CN(C(=O)CCN2CCCCC2)C/C1=C/c1ccccc1	inactive
CC(C1SC(=S)NC1=O)C1SC(=S)NC1=O (configuration not stated)	inactive
COc1ccc(NCc2nnc(SCC(=O)Nc3ccccc3OC)o2)cc1	inactive
CC(C)COc1ccc(N)cc1OCC(C)C	46.2 µM (active)
Cn1c(-c2cccc([N+](=O)[O-])c2)cnc1NCc1cccc([N+](=O)[O-])c1	inactive
O=C1SC(c2ccccc2)=C/C1=C\N1CCCCC1	51 µM (active)
C=C1c2c(Cl)ccc(O)c2C(O)=C2C(=O)[C@]3(O)C(O)=C(C(N)=O)C(=O)[C@@H](N(C)C)[C@@H]3[C@@H](O)C12 (some centres not stated)	inactive
OC(CON=C1c2ccccc2-c2ccccc21)CN1CCNCC1 (configuration not stated)	inactive
O=C(Nc1ccc(O)cc1)c1cccc(Oc2ccc([N+](=O)[O-])cc2)c1	48.2 µM (active)
CCOc1ccc(OCCOCCN2CCCC2)cc1	inactive
O=C1OCC/C1=C\c1ccc(O)cc1	27.6 µM (active)
CC1(C)CC(=O)C(C=Nc2ccc(O)cc2)=C(O)C1	17.4 µM (active)
CCOc1cc(/C=C2/NC(=O)N(Cc3ccccc3F)C2=O)ccc1O	50 µM (active)
COc1cc(/C=C/C(=O)OCC(=O)N2CCN(C(=O)c3ccco3)CC2)ccc1O	33.8 µM (active)
CCOC(=O)C(NC(=O)N(C)C)(Nc1sc(C)c(CC)c1C#N)C(F)(F)F (configuration not stated)	inactive
O=C(N/N=C/c1ccc(O)cc1)NC12CC3CC(CC(C3)C1)C2	53 µM (active)
COCCNC(=O)Cn1cc(/C=N/NC(=O)c2ccc(Oc3ccc(O)cc3)cc2)c2ccccc21	44.8 µM (active)
Cc1cccc2c1c1ccc3c(c1n2C)C(=O)C=CC3=O	inactive
COc1cc(/C=N/Nc2cccc3cccnc23)cc(OC)c1O	inactive
Oc1ccc(NC(=S)Nc2ccccc2)cc1	55.5 µM (active)
C=CCSC1=NC(=O)/C(=C/c2cccs2)S1	inactive
C=CCSC1=N/C(=C\C=C\c2ccco2)C(=O)S1	inactive

Compound	IC50
O=C(CC(c1ccccc1)c1ccccc1)Nc1ccc(O)cc1	56.5 µM (active)
CCOc1ccccc1CN(CCc1ccc2c(c1)OCO2)Cc1ccccn1	inactive
Nc1ccc(Nc2nc(-c3cc4ccccc4oc3=O)cs2)cc1	inactive
Cc1cc(/C=C2\SC(=S)NC2=O)cc(C)c1O	29.1 µM (active)
CCCCNc1cc(NC(C)=O)cc2cc(OC)c(OC)cc12	52.3 µM (active)
COc1cc(/C=C2\SC(N)=NC2=O)ccc1O	16.4 µM (active)
COc1cc(OC)c(Cl)cc1N	43.9 µM (active)
CCn1c(-c2ccccc2)csc1=Nc1ccc(O)cc1	35.8 µM (active)
COc1ccccc1C(=O)N1CCN(Cc2cccnc2)CC1	inactive
CN(C)c1ccc(N=C/C=C2\N(C)c3ccccc3C2(C)C)cc1	12.4 µM (active)
COc1ccc(/C=N/NC(=O)c2cccc(S(=O)(=O)N3CCCC3)c2)cc1O	55.4 µM (active)
COc1cccc(Nc2ccc(N3CCCCC3)cc2)c1OC	8.89 µM (active)
COc1cc(/C=N/NC(=O)c2cccc([N+](=O)[O-])c2)ccc1O	35.9 µM (active)
COc1ccc(CN2CCN(Cc3ccccc3F)CC2)cc1OC	inactive
CN(C)c1ccc(N/C=C/C(=O)C(C)(C)C)cc1	7.04 µM (active)
COc1ccc(N2CCN(C(=O)c3ccc(CS(=O)c4cccc(Cl)c4)o3)CC2)cc1 (configuration not stated)	inactive
C#CCOCCOCCOCCNc1nc(N2CCN(C(=O)[C@H](CCCN=C(N)N)n3cc(C(N)[C@H](C)CC)nn3)CC2)nc(N2CCN(C(=O)[C@H](CCCN=C(N)N)n3cc(C(N)[C@@H](C)CC)nn3)CC2)n1 (some centres not stated)	inactive
CN(C)S(=O)(=O)c1cc(NC(=O)CNCCN2CCOCC2)ccc1Cl	inactive
NS(=O)(=O)c1ccc(CCNCC(=O)N2CCC(Cc3ccccc3)CC2)cc1	inactive
CC1(C)CC(=O)C2=C(C1)OC1=C(C(=O)CC(C)(C)C1)C2c1ccc(O)cc1O	inactive
COc1cc(/C=N/NC(=O)c2ccc(=O)[nH]n2)ccc1O	26.3 µM (active)
O=C1CCN(c2ccccc2)N1	inactive

Compound	IC50
CCOc1cc(NC(=O)c2ccccc2C(=O)O)c(OCC)cc1NC(=O)c1ccccc1F	65.3 µM (active)
O=C(/C(=C/c1cccnc1)n1ccnc1)c1ccc(Cl)cc1Cl	inactive
CC(C)(C)N(NS(=O)(=O)c1ccc(F)cc1)c1ccccc1	inactive
Oc1ccc(Nc2ccnc3cc(Cl)ccc23)cc1	26.3 µM (active)
CCOC(=O)c1sc(=S)[nH]c1C	46 µM (active)
Nc1ccc2cc3[nH]c4cc(N)ccc4c3nc2c1	inactive
CC1=NN(c2ccc(C(=O)O)cc2)C(=O)/C1=C\c1ccc(OC(=O)c2cccs2)cc1	inactive
O=C(CN1CCN(C/C=C/c2ccccc2)CC1)Nc1ccccc1C(=O)NC1CC1	inactive
COc1cc(/C=N/NC(=O)c2nc(C)cc(C)n2)ccc1O	37.3 µM (active)
O=c1nc2s/c(=C\c3ccc(-c4ccccc4[N+](=O)[O-])o3)c(=O)n2nc1-c1ccccc1	inactive
CCN(CC)c1ccc(NC(=O)CCN2C(=O)c3ccccc3S2(=O)=O)c(C)c1	inactive
Cc1ccccc1N1C(S)=C(C#N)C(=O)NC1c1cccs1 (configuration not stated)	inactive
C/C=C/c1ccc(OCCCCN2CCN(CC)CC2)c(OC)c1	inactive
COc1ccccc1OCCCCCCN1CCOCC1	inactive
COc1ccc(CN(C)CCc2ccccn2)c(OC)c1OC	inactive
COc1ccccc1NS(=O)(=O)c1ccc(C)c(C(=O)N2CCN(c3ccc(O)cc3)CC2)c1	23.6 µM (active)
O=C(CSc1ccc2ccccc2n1)N/N=C/c1ccc(O)cc1	73.6 µM (active)
C/C(CCc1ccccc1)=N\NC(=O)C1C2CCCCC21 (configuration not stated)	inactive
CN1CC(=O)N(CC(=O)Nc2ccc(N(C)C)cc2)c2ccccc2C1=O	58.4 µM (active)
C=C(CN(C)C)C(=O)c1ccc(OC2OC(COC(C)=O)C(OC(C)=O)C(OC(C)=O)C2OC(C)=O)cc1 (configuration not stated)	inactive
Cc1sc2nc(CN3CCOCC3)nc(N3CCOCC3)c2c1C	inactive
CN(c1ccccc1)S(=O)(=O)c1cccc(C(=O)NCCc2ccc(O)c(O)c2)c1	71 µM (active)

Compound	IC50
Cc1ccc(N2C(S)=C(C#N)C(=O)NC2c2cccs2)cc1 (configuration not stated)	inactive
C/C(CC(=O)Nc1ccc(N(C)C)cc1)=N\NC(=O)c1ccc(F)cc1	46.5 µM (active)
CCOc1cc(/C=C2\SC(N)=NC2=O)ccc1O	55.5 µM (active)
COc1cc(/C=N/NC(=S)Nc2cccc(C(=O)O)c2)ccc1O	46.3 µM (active)
Cc1ccc(S(=O)(=O)N2CCN(C(=O)CN3CCN(c4ccc(O)cc4)CC3)CC2)cc1	34.6 µM (active)
CCN(CC)c1ccc(NC(=O)CN2C(=O)NC3(CCc4ccccc43)C2=O)cc1 (configuration not stated)	83.2 µM (active)
O=C1CCCCC/C1=N/Nc1ccc(OCc2ccccc2)cc1	inactive
COc1ccccc1CNCC(=O)N1CC(=O)Nc2ccccc21	inactive
CC(C)C1N=C2c3ccccc3N=C(SCC(=O)c3ccc(O)c(O)c3)N2C1=O (configuration not stated)	34.7 µM (active)
COc1cc2oc(-c3ccc(O)cc3)cc(=O)c2c(OC)c1O	21.9 µM (active)
N#CC1=C(S)N(c2ccc(F)cc2)C2(CCCCC2)NC1=O	inactive
COc1cccc(-c2cc(C(=O)N3CCN(c4ccc(F)cc4)CC3)no2)c1	inactive
CCc1ccc(OCCOCCN2CCN(C)CC2)cc1	inactive
COc1ccc(C(=O)CCNc2ccc3c(c2)OCCO3)cc1	inactive
O=C1CSC(=Nc2ccc(O)cc2)N1c1ccc(O)cc1	56.7 µM (active)
CN1/C(=C\C=N\NC(=O)c2ccc(O)cc2)C(C)(C)c2ccccc21	74.4 µM (active)
O=C(/C=C/Nc1ccc(Nc2ccccc2)cc1)c1cccs1	inactive
COc1cc(OC)cc(C(=O)N2CCN(Cc3ccc4c(c3)OCO4)CC2)c1	inactive
COc1ccc(OC)c(CN2CCN(Cc3ccc(OC)c(OC)c3OC)CC2)c1	inactive
